Assay results published in article PMC5540273 (PLoS ONE, 2017).

What was measured:
Conditions in all cases: concentration: 1 μM, replicates: in singlicate; n = 1
INSR = tested on: INSR
IRAK1 = tested on: IRAK1
IRAK3 = tested on: IRAK3
IRAK4 = tested on: IRAK4
ITK = tested on: ITK
[1] = tested on: JAK1(JH1domain-catalytic)
[2] = tested on: JAK1(JH2domain-pseudokinase)
[3] = tested on: JAK2(JH1domain-catalytic)
[4] = tested on: JAK3(JH1domain-catalytic)
JNK1 = tested on: T1, JNK1
T1 construct: gene MAPK8
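Note: KINOMEscan kinase panel screen.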

Row | Structure (SMILES) | %Inh (INSR) [%] | %Inh (IRAK1) [%] | %Inh (IRAK3) [%] | %Inh (IRAK4) [%] | %Inh (ITK) [%] | %Inh [1] [%] | %Inh [2] [%] | %Inh [3] [%] | %Inh [4] [%] | %Inh (JNK1) [%]
1 | Cc1nn2c(=O)cc(N3CCOCC3)nc2n1Cc1cccc(Cl)c1Cl [GSK2342769] | 0 | 75 | 16 | 16 | 14 | 10 | 0 | 6 | 0 | 10
2 | Cc1nc(N(C)[C@H]2CN(C(=O)CC#N)CC[C@H]2C)c2cc[nH]c2n1 | 0 | 0 | 0 | 0 | 5 | 11 | 0 | 69 | 97.6 | 1
3 | O=c1cc(N2CCOCC2)nc2n(Cc3ccc(F)c(Cl)c3)ccn12 [GSK2297099] | 23 | 10 | 0 | 16 | 1 | 19 | 0 | 100 | 0 | 21
4 | Nc1ncnc2c1ncn2-c1cccc(F)c1 [SKF-97560] | 9 | 33 | 0 | 30 | 6 | 10 | 12 | 39 | 55 | 38
5 | Cc1nnc(-c2ccc(C)c(-c3ccc(C(=O)O)cc3)c2)o1 [GW608005] | 0 | 0 | 0 | 13 | 4 | 3 | 0 | 24 | 0 | 1
6 | Cc1cccc(-c2nc(Nc3ccc4c(cnn4C)c3)c3ccccc3n2)n1 [GW876731] | 0 | 0 | 0 | 0 | 0 | 15 | 16 | 26 | 0 | 1
7 | COc1cc(Nc2nccc(N3CCC(NC(=O)C(C)c4ccc(Cl)cc4)C3)n2)cc(OC)c1OC (stereo not shown) [GSK1379757] | 0 | 41 | 68 | 10 | 11 | 20 | 0 | 86 | 0 | 3
8 | Cn1c(=O)c(F)c(Nc2ccc(I)cc2F)c2c(=O)n(OC[C@H](O)CO)cnc21 | 5 | 0 | 0 | 0 | 3 | 2 | 14 | 9 | 1 | 18
9 | COc1ccc(-c2coc3ccc(-c4nnc(SCc5cccc(C#N)c5)o4)cc23)cc1 | 20 | 0 | 0 | 0 | 0 | 22 | 36 | 12 | 0 | 22
10 | COc1cc2ncn(-c3cc(OCc4ccncc4Br)c(C(N)=O)s3)c2cc1OC [GW854278] | 1 | 3 | 27 | 3 | 0 | 0 | 19 | 0 | 0 | 0
11 | COc1cc(OC)cc(-c2cc3cnc(N)nc3nc2NC(=O)NC(C)(C)C)c1 | 0 | 0 | 0 | 0 | 0 | 0 | 0 | 0 | 0 | 0
12 | CCn1c(-c2ccoc2)nc2cnccc21 [SB-733887] | 96.3 | 59 | 0 | 50 | 9 | 9 | 65 | 16 | 0 | 9
13 | Nc1ncnc2c1ncn2-c1cccc2ccccc12 [SKF-97184] | 0 | 27 | 0 | 0 | 0 | 1 | 33 | 54 | 19 | 15
14 | O=C(NCc1cccs1)c1cc(C(=O)c2c(Cl)cccc2Cl)c[nH]1 [GW823670] | 0 | 0 | 26 | 0 | 1 | 1 | 5 | 0 | 0 | 0
15 | CCS(=O)(=O)c1ccc(OC)c(Nc2ncc(-c3ccc(F)cc3)o2)c1.Cl [GW591947] | 0 | 0 | 0 | 3 | 0 | 11 | 0 | 8 | 0 | 2
16 | COc1cc2ncn(-c3cc(OCCCc4ccccc4)c(C(N)=O)s3)c2cc1OC [GSK205189] | 13 | 0 | 7 | 0 | 5 | 0 | 0 | 1 | 0 | 15
17 | COc1cc2nccc(Nc3ccc(OCc4ccc(NC(C)=O)cc4)cc3)c2cc1OC.Cl [GW440135] | 0 | 28 | 1 | 0 | 5 | 20 | 0 | 0 | 0 | 15

Row | Structure (SMILES) | %Inh (INSR) [%] | %Inh (IRAK1) [%] | %Inh (IRAK3) [%] | %Inh (IRAK4) [%] | %Inh (ITK) [%] | %Inh [1] [%] | %Inh [2] [%] | %Inh [3] [%] | %Inh [4] [%] | %Inh (JNK1) [%]
18 | Nc1n[nH]c2ncc(-c3ccccc3)cc12 [SB-517081] | 18 | 49 | 3 | 22 | 19 | 4 | 34 | 55 | 0 | 38
19 | Cc1c(Cn2c(C)nn3c(=O)cc(N4CCO[C@H](C)C4)nc23)cccc1C(F)(F)F [GSK2373690] | 0 | 23 | 14 | 24 | 26 | 21 | 0 | 14 | 0 | 18
20 | COc1ccc(-n2cnc3c(N)ncnc32)cc1 [SKF-97236] | 52 | 0 | 12 | 7 | 7 | 5 | 68 | 31 | 27 | 12
21 | O=C1NC(=O)C(c2ccccc2)=C1Nc1cccc(O)c1 [SB-390534] | 0 | 0 | 0 | 0 | 0 | 0 | 17 | 15 | 0 | 22
22 | Nc1nc(N)c2nc(-c3ccccc3)[nH]c2n1 [SKF-12778] | 0 | 34 | 0 | 3 | 8 | 11 | 84 | 50 | 39 | 20
23 | COc1cc(Nc2nccc(N3CCC(NC(=O)C4COc5ccccc5O4)C3)n2)cc(OC)c1OC (stereo not shown) [GSK1379761] | 0 | 61 | 76 | 0 | 4 | 7 | 21 | 98.5 | 55 | 20
24 | O=C(Nc1n[nH]c2nc(-c3ccccc3)c(Br)cc12)C1CC1 [SB-708998] | 7 | 0 | 0 | 6 | 1 | 0 | 0 | 18 | 0 | 29
25 | Cc1ccccc1COc1cc(-n2cnc3cc(Cl)ccc32)sc1C(N)=O [GW813349] | 3 | 22 | 3 | 17 | 13 | 0 | 20 | 17 | 0 | 24
26 | COc1cc2ncn(-c3cc(OCc4ccc(S(C)(=O)=O)cc4)c(C(N)=O)s3)c2cc1OC [GW869979] | 13 | 26 | 4 | 21 | 16 | 2 | 11 | 18 | 30 | 36
27 | CC(C)(C)c1ccc(C(=O)Nc2cn3cc(-c4ccccc4)ccc3n2)cc1 | 0 | 17 | 12 | 13 | 12 | 12 | 42 | 0 | 0 | 13
28 | O=C(Nc1ccc2c(c1)OCO2)NC1CCN(c2ccnc(NCc3ccc(F)cc3)n2)CC1 [GSK1379859] | 45 | 0 | 0 | 0 | 0 | 7 | 0 | 0 | 0 | 0
29 | COc1ccc(-c2cc3c(C)nc(N)nc3n([C@H]3CC[C@H](OCCO)CC3)c2=O)cn1 | 24 | 4 | 19 | 3 | 0 | 0 | 22 | 0 | 0 | 0
30 | CCCC(=O)Nc1n[nH]c2ncc(-c3cccc4ccccc34)cc12 [SB-642057] | 18 | 77 | 0 | 41 | 15 | 9 | 0 | 0 | 0 | 20
31 | COc1cccc(C2=C(Nc3cccc(C(=O)O)c3)C(=O)NC2=O)c1 [SB-390770] | 0 | 0 | 7 | 0 | 1 | 1 | 2 | 33 | 94.7 | 22
32 | COC(=O)c1c(-c2ccccc2)c2cc(Br)ccc2c(=O)n1Cc1ccc(S(C)(=O)=O)cc1 | 13 | 19 | 32 | 18 | 30 | 19 | 0 | 6 | 0 | 97.2
33 | Cc1cccc(-c2cc(-c3c[nH]nc3-c3ccccn3)ccn2)c1 [GW679395] | 1 | 34 | 1 | 18 | 4 | 5 | 0 | 8 | 0 | 56
34 | COc1cc(Nc2ccnc3ccc(C(F)(F)F)cc23)cc(OC)c1OC [GW577382] | 10 | 22 | 6 | 2 | 9 | 8 | 0 | 9 | 100 | 39
